# “And” between values parts separate entries of the source, which are not always exact repeats. Equal values may be shown once. For some of these results: Potency and affinity values are given separately. The source made the active and inactive calls.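 Rule for the calls, unless noted: active = thallium flux through the channel raised or lowered by more than 3 SD from vehicle-only wells, actives on both sides; inactive = the rest.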
# How the values were obtained:
# [1] = biological target: Calcium-dependent protein kinase 1 (Plasmodium falciparum (isolate 3D7)) (UniProt P62344); assay: PfCDPK1 kinase inhibitors, biochemical, TCAMS library (AID 1159585; cut-off not given, nearly all actives have IC50 up to about 0.98 µM;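 note: inhibitors leave more ATP so luminescence rises with inhibition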); details: recombinant PfCDPK1, Kinase-Glo ATP depletion luminescence
# F380Y = assay: modulators of BK channel variants, profiling panel, selectivity assay, cell-based, U2OS BacMam, thallium flux, beta subunits (AID 1259406); details: at 30 µM;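 note: initial slope of Thallos dye fluorescence rise after thallium is added; log ratio against the mean of 0.3% DMSO vehicle wells on the same plate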
# F380Y/beta1 = assay: as above; details: at 30 µM
# F380Y/beta2Delta = assay: as above; details: at 30 µM
# F380Y/beta4 = assay: as above; details: at 30 µM
# [2] = biological target: Calcium-activated potassium channel subunit alpha-1 (Homo sapiens) + Leucine-rich repeat-containing protein 26 (Homo sapiens) (UniProt Q12791+Q2I0M4); assay: as above; details: F380Y/Slo1WT/gamma1, at 30 µM
# R275C = assay: as above; details: at 30 µM
# R275C/beta1 = assay: as above; details: at 30 µM
# R275C/beta2Delta = assay: as above; details: at 30 µM
# R275C/beta4 = assay: as above; details: at 30 µM
# R275C/Slo1WT/beta2 = assay: as above; details: at 30 µM
# [3] = liver-stage malaria parasite growth inhibition, primary screen, cell-based, HepG2, luciferase luminescence, HepG2 viability (AID 624349; in the data active = parasite load remaining mostly below about 12%, no sharp cut-off; inactive = mostly above about 10%;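 note: 100% = mean of DMSO negative control wells on the same plate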); details: P. berghei liver stage in HepG2, luciferase luminescence, concentration not given here; parasite load remaining: stronger effect = lower value; viability: measured here: HepG2 viability without parasites
# [4] = Cy5 fluorescence interference with SSB-bound oligo, artefact control for HCV NS3 helicase inhibitor project, biochemical, NIH Clinical Collection, E. coli SSB (AID 743268; call rule not given here)
# [5] = tested on: Hepatitis C virus NS3 helicase; assay: HCV NS3 helicase inhibitors, primary screen, biochemical, fluorescence polarization, NIH Clinical Collection (AID 743270; call rule not given here); details: NS3 helicase binding to Cy5-dT15 DNA, stronger effect = higher value, concentration not given here
# [6] = biological target: Single-stranded DNA-binding protein (Escherichia coli (strain K12)) (UniProt P0AGE0); assay: E. coli SSB displacement from DNA, counter-screen for HCV NS3 helicase inhibitor project, biochemical, fluorescence polarization, NIH Clinical Collection (AID 743271; in the data active = inhibition above about 28%); details: stronger effect = higher value, concentration not given here
# [7] = fluorescence interference in NS3h assay format, artefact control for HCV NS3 helicase inhibitor project, biochemical, NIH Clinical Collection (AID 743272; call rule not given here;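 note: HCV NS3 helicase with a Cy5 labelled single stranded DNA probe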); details: fluorescence interference counterscreen, stronger effect = lower value
# [8] = tested on: Neuropilin-2 / VEGF-C interaction (human); assay: inhibitors of NRP2–VEGF-C binding, biochemical, microplate binding format, z-score (AID 743281; call rule not given here); details: microplate NRP2/VEGF-C binding assay; stronger effect = lower value
# [9] = modulation of C. elegans fzo-1 (AID 1259413; call rule not given here;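 note: fzo-1 mutant C. elegans worms in liquid wells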); details: C. elegans fzo-1 modulator screen, mean read-out; stronger effect = higher value
# [10] = differential killing of epithelial or mesenchymal cells, primary screen, imaging, PC-3E GFP, TEM4-18 mCherry, co-culture (AID 1345086;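 active = compounds killing one labelled cell type while sparing the other, by normalised counts and ratio limits, not self-fluorescent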;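 note: cells exposed to compound for 72 h before imaging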;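 for red/green cell ratio (normalised): normalised mesenchymal count divided by normalised epithelial count so high means epithelial killing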); details: imaging cell counts, at 1 µM
# [11] = sensitizers of A549 cells to miR-34 induction, primary screen, imaging, A549 dox-inducible miR-34, nuclei and caspase counts (AID 1347080;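 active = compounds whose cell count with miR-34 switched on is under 0.7 times the count with it off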); details: A549 miR-34 inducible, Hoechst nuclei count, 48 h
# Sequence of Calcium-activated potassium channel subunit alpha-1 (Homo sapiens) + Leucine-rich repeat-containing protein 26 (Homo sapiens) (Q2I0M4 whole entry, looked up, one chain of several): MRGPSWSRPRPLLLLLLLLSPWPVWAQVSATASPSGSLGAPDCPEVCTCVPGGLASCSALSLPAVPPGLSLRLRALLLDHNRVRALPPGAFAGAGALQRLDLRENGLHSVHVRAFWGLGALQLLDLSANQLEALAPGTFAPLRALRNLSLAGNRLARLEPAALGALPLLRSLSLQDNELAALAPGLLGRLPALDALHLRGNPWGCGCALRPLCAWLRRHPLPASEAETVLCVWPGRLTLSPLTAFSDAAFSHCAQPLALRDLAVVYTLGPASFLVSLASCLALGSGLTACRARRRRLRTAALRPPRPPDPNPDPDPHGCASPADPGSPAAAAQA
# Sequence of Calcium-dependent protein kinase 1 (Plasmodium falciparum (isolate 3D7)) (P62344 whole entry, looked up): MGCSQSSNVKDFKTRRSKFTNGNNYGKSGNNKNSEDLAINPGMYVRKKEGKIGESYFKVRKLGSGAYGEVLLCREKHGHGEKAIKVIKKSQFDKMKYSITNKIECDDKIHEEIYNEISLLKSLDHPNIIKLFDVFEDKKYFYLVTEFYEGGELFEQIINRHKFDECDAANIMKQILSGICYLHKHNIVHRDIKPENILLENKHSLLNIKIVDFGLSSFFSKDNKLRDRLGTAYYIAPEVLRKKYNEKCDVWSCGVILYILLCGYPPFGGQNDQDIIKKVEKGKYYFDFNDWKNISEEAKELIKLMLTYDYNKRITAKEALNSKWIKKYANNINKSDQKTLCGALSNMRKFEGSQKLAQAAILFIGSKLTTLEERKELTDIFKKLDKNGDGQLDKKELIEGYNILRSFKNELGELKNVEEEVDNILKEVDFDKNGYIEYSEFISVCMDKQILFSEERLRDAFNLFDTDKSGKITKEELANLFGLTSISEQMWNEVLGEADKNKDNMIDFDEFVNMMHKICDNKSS
compound,measurement,setting,value
CN(C)c1cccc(CCNCCc2c[nH]c3ccc(Cl)cc23)c1,outcome,[1],inactive
COC(=O)c1ccc(CC(C)NCC(O)c2cccc(C(F)(F)F)c2)c(OC)c1 (stereo unspecified),outcome,[1],inactive
CC(Cc1ccc(SC(C)C)cc1)NCC(O)c1cccc(Cl)c1 (stereo unspecified),outcome,[1],inactive
CCOC(=O)c1c(CN2CCN(C)CC2)n(Cc2ccccc2)c2cc(Br)c(O)cc12,outcome,[1],inactive
CCC1=C[C@@H]2CN(C1)Cc1c([nH]c3ccccc13)[C@@](C(=O)OC)(c1cc3c(cc1OC)N(C)[C@H]1[C@@](O)(C(=O)OC)[C@H](O)[C@]4(CC)C=CCN5CC[C@]31[C@@H]54)C2,outcome,[1],inactive
CCC(C)(C)N[C@@H](C)[C@@H](O)c1ccc(C(F)(F)F)cc1,outcome,[1],inactive
CSC(=NCc1ccccc1Cl)NC(N)=N[N+](=O)[O-],log fold change Tl+ flux,F380Y,0.0102 (inactive)
same,log fold change Tl+ flux,F380Y/beta1,0.0433 (inactive)
same,log fold change Tl+ flux,F380Y/beta2Delta,0.00986 (inactive)
same,log fold change Tl+ flux,F380Y/beta4,0.0594 (inactive)
same,log fold change Tl+ flux,[2],0.0227 (inactive)
same,log fold change Tl+ flux,R275C,-0.0153 (inactive)
same,log fold change Tl+ flux,R275C/beta1,-0.0278 (inactive)
same,log fold change Tl+ flux,R275C/beta2Delta,0.0233 (inactive)
same,log fold change Tl+ flux,R275C/beta4,-0.0373 (inactive)
same,log fold change Tl+ flux,R275C/Slo1WT/beta2,-0.0343 (inactive)
CN1CC(c2ccc(Cl)c(Cl)c2)OC1=N (stereo unspecified),outcome,[1],inactive
CC[C@H]1CN2CC[C@@H]1C[C@H]2[C@H](O)c1cc(N2CCC(c3ccccc3)CC2)nc2ccc(OC)cc12,outcome,[1],inactive
CC(C)c1ccc(C=CC(=O)NC2CCC(CN3CCC(c4c[nH]c5ccccc45)CC3)CC2)cc1 (stereo unspecified),outcome,[1],inactive
CN1CC=C(c2c[nH]c3ccc(C(=O)c4nccs4)cc23)CC1,outcome,[1],inactive
CC[C@H]1CN2CC[C@@H]1C[C@H]2[C@H](O)c1ccnc2ccc(OC)cc12,outcome,[1],inactive
CC(O)(CS(=O)(=O)c1ccc(F)cc1)C(=O)Nc1ccc(C#N)c(C(F)(F)F)c1 (stereo unspecified),parasite load remaining,[3],85.6% (inactive) and 26.5% (inactive)
same,viability,[3],71.8% and 108%
same,fluorescence ratio,[4],1 (inactive)
same,inhibition,[5],0.4% (inactive)
same,inhibition,[6],-0.87% (inactive)
same,fluorescence ratio,[7],0.95 (inactive)
same,z-score,[8],0.117 (inactive)
same,mean signal,[9],225 (inactive)
same,red/green cell ratio (normalised),[10]; actives lie on both sides,1.31 (inactive)
same,normalised cell number,[10]; measured here: epithelial PC-3E GFP cell survival,0.64
same,normalised cell number,[10]; measured here: mesenchymal TEM4-18 mCherry cell survival,0.84
same,log fold change Tl+ flux,F380Y,-0.0003 (inactive)
same,log fold change Tl+ flux,F380Y/beta1,0.0749 (inactive)
same,log fold change Tl+ flux,F380Y/beta2Delta,-0.0358 (inactive)
same,log fold change Tl+ flux,F380Y/beta4,-0.0644 (inactive)
same,log fold change Tl+ flux,[2],0.0529 (inactive)
same,log fold change Tl+ flux,R275C,-0.0123 (inactive)
same,log fold change Tl+ flux,R275C/beta1,0.266 (active)
same,log fold change Tl+ flux,R275C/beta2Delta,0.179 (active)
same,log fold change Tl+ flux,R275C/beta4,0.0752 (inactive)
same,log fold change Tl+ flux,R275C/Slo1WT/beta2,-0.00212 (inactive)
CCCCCSc1cc(O)c(C(CNC)C(C)C)cc1OC (stereo unspecified),outcome,[1],inactive
O=C(NC1CCC(CN2CCC(c3c[nH]c4ccccc34)CC2)CC1)[C@H]1Cc2ccccc2CN1 (stereo partly specified),outcome,[1],inactive
CN(Cc1ccccc1)C1CCN(CCc2c[nH]c3ccc(F)cc23)CC1,outcome,[1],inactive
CN1CCC(COC(=O)C(O)(c2ccccc2)c2ccccc2)C1 (stereo unspecified),outcome,[1],inactive
COc1ccc2[nH]cc(C3=CCNCC3)c2c1,parasite load remaining,[3],75.7% (inactive)
same,viability,[3],72.8%
same,fluorescence ratio,[4],0.58 (active)
same,inhibition,[5],-1.09% (inactive)
same,inhibition,[6],5.91% (inactive)
same,fluorescence ratio,[7],0.79 (active)
same,z-score,[8],-1.09 (inactive)
same,mean signal,[9],255 (inactive)
same,fold change,[11]; stronger effect = lower value,0.984 (inactive)
same,fold change,"[11]; stronger effect = lower value, cell number ratio, induced over uninduced",0.928 (inactive)
same,fold change,[11]; measured here: relative caspase fold change +Dox/-Dox,1.1 and 0.779
same,cell count,"[11]; measured here: total cells with miR-34 induction, stronger effect = lower value",6960 and 7660
same,cell count,[11]; measured here: total cells without miR-34 induction,7080 and 8260
same,log fold change Tl+ flux,F380Y,0.0506 (inactive)
same,log fold change Tl+ flux,F380Y/beta1,0.0695 (inactive)
same,log fold change Tl+ flux,F380Y/beta2Delta,0.0281 (inactive)
same,log fold change Tl+ flux,F380Y/beta4,0.0777 (inactive)
same,log fold change Tl+ flux,[2],0.0216 (inactive)
same,log fold change Tl+ flux,R275C,-0.00261 (inactive)
same,log fold change Tl+ flux,R275C/beta1,0.0891 (active)
same,log fold change Tl+ flux,R275C/beta2Delta,0.0216 (inactive)
same,log fold change Tl+ flux,R275C/beta4,0.0779 (inactive)
same,log fold change Tl+ flux,R275C/Slo1WT/beta2,0.242 (active)
Cc1ccc(S(=O)(=O)N2CN3CCN(C3)C2)cc1,log fold change Tl+ flux,F380Y,-0.028 (inactive)
same,log fold change Tl+ flux,F380Y/beta1,-0.0265 (inactive)
same,log fold change Tl+ flux,F380Y/beta2Delta,-0.0357 (inactive)
same,log fold change Tl+ flux,F380Y/beta4,0.048 (inactive)
same,log fold change Tl+ flux,[2],0.0134 (inactive)
same,log fold change Tl+ flux,R275C,0.0146 (inactive)
same,log fold change Tl+ flux,R275C/beta1,-0.00993 (inactive)
same,log fold change Tl+ flux,R275C/beta2Delta,-0.021 (inactive)
same,log fold change Tl+ flux,R275C/beta4,-0.0275 (inactive)
same,log fold change Tl+ flux,R275C/Slo1WT/beta2,0.0283 (inactive)
Cc1ccc(CC(C)NCC(O)c2cccc(Br)c2)cc1 (stereo unspecified),outcome,[1],inactive
O=c1[nH]c(=S)[nH]c(O)c1C=C1C=CC=N1,log fold change Tl+ flux,F380Y,0.0328 (inactive)
same,log fold change Tl+ flux,F380Y/beta1,0.0561 (inactive)
same,log fold change Tl+ flux,F380Y/beta2Delta,0.06 (inactive)
same,log fold change Tl+ flux,F380Y/beta4,0.0563 (inactive)
same,log fold change Tl+ flux,[2],0.0242 (inactive)
same,log fold change Tl+ flux,R275C,0.0249 (inactive)
same,log fold change Tl+ flux,R275C/beta1,0.101 (inactive)
same,log fold change Tl+ flux,R275C/beta2Delta,0.0741 (inactive)
same,log fold change Tl+ flux,R275C/beta4,0.0391 (inactive)
same,log fold change Tl+ flux,R275C/Slo1WT/beta2,-0.0255 (inactive)
N#CC(C#N)=Cc1cccnc1,log fold change Tl+ flux,F380Y,0.00869 (inactive)
same,log fold change Tl+ flux,F380Y/beta1,0.00181 (inactive)
same,log fold change Tl+ flux,F380Y/beta2Delta,-0.0117 (inactive)
same,log fold change Tl+ flux,F380Y/beta4,-0.0312 (inactive)
same,log fold change Tl+ flux,[2],6.5e-05 (inactive)
same,log fold change Tl+ flux,R275C,-0.0132 (inactive)
same,log fold change Tl+ flux,R275C/beta1,-0.0358 (inactive)
same,log fold change Tl+ flux,R275C/beta2Delta,-0.0205 (inactive)
same,log fold change Tl+ flux,R275C/beta4,0.025 (inactive)
same,log fold change Tl+ flux,R275C/Slo1WT/beta2,-0.0203 (inactive)
FC(F)(F)c1cccc(N2CCC(CN3CCC(c4c[nH]c5ccccc45)CC3)CC2)n1,outcome,[1],inactive
C=C[C@H]1CN2CC[C@@H]1C[C@H]2[C@H](O)c1cc(-c2ccc(F)cc2)nc2ccc(OC)cc12,outcome,[1],inactive
Cc1csc2sc(C=C(C#N)C#N)c(C)c12,log fold change Tl+ flux,F380Y,0.0324 (inactive)
same,log fold change Tl+ flux,F380Y/beta1,-0.023 (inactive)
same,log fold change Tl+ flux,F380Y/beta2Delta,0.0231 (inactive)
same,log fold change Tl+ flux,F380Y/beta4,0.00092 (inactive)
same,log fold change Tl+ flux,[2],0.0126 (inactive)
same,log fold change Tl+ flux,R275C,0.0225 (inactive)
same,log fold change Tl+ flux,R275C/beta1,0.0369 (inactive)
same,log fold change Tl+ flux,R275C/beta2Delta,0.00343 (inactive)
same,log fold change Tl+ flux,R275C/beta4,0.00359 (inactive)
same,log fold change Tl+ flux,R275C/Slo1WT/beta2,0.0163 (inactive)
CC[C@H]1CN2CC[C@H]1C[C@H]2C(O)c1cc(OC)nc2ccccc12 (stereo partly specified),outcome,[1],inactive
CCOC(=O)c1c(C)n(C2CCCCC2)c2cc(Br)c(O)cc12,outcome,[1],inactive
Oc1cc2c(cc1CN1CCN(Cc3ccccc3)CC1)CCC2,outcome,[1],inactive
N#Cc1ccc(N(CC(=O)NCCc2ccccc2)CC2CC2)c2ccccc12,outcome,[1],inactive
COCCNCc1cccc(-c2ccc(CN(C(=O)NC3CCCCC3)C3CCN(Cc4ccccc4)CC3)cc2)c1,outcome,[1],inactive
COC(=O)c1ccc(CC(C)NCC(O)c2ccc(F)c(Cl)c2)cc1 (stereo unspecified),outcome,[1],inactive
COc1ccc(C(=O)c2ccc3[nH]cc(C4=CCN(C)CC4)c3c2)cc1,outcome,[1],inactive
O=C(Cc1cc(=O)oc2cc(O)ccc12)N1CCC(CN2CCC(c3c[nH]c4ccccc34)CC2)CC1,outcome,[1],inactive
CC[C@H]1CN2CC[C@H]1C[C@H]2[C@@H](O)c1cc(OCCCN(C)C)nc2ccc(OC)cc12,outcome,[1],inactive
Cc1nc(-c2ccc(-c3ccc(C(=O)Nc4ccc5c(c4)C4(CCNCC4)CO5)cc3)c(C)c2)no1,outcome,[1],inactive
CC[C@H]1CN2CC[C@@H]1C[C@H]2[C@H](O)c1cc(N2CCSCC2)nc2ccc(OC)cc12,outcome,[1],inactive
O=c1c2ccccc2nc(C=Cc2ccc([N+](=O)[O-])cc2)n1-c1ccccn1,outcome,[1],inactive
NC(N)=NC(=O)Nc1ccc([N+](=O)[O-])c(Cl)c1,outcome,[1],inactive
O=c1c2ccccc2[nH]c(=S)n1-c1ccccc1,log fold change Tl+ flux,F380Y,-0.0122 (inactive)
same,log fold change Tl+ flux,F380Y/beta1,0.0064 (inactive)
same,log fold change Tl+ flux,F380Y/beta2Delta,0.0408 (inactive)
same,log fold change Tl+ flux,F380Y/beta4,0.0104 (inactive)
same,log fold change Tl+ flux,[2],0.0486 (inactive)
same,log fold change Tl+ flux,R275C,-0.0195 (inactive)
same,log fold change Tl+ flux,R275C/beta1,0.0238 (inactive)
same,log fold change Tl+ flux,R275C/beta2Delta,-0.000731 (inactive)
same,log fold change Tl+ flux,R275C/beta4,0.00834 (inactive)
same,log fold change Tl+ flux,R275C/Slo1WT/beta2,-0.0521 (inactive)
CC(C)CNCc1cccc(-c2cccc(CN(C(=O)NC3CCCCC3)C3CCN(Cc4ccccc4)CC3)c2)c1,outcome,[1],inactive

# From PubChem BioAssay
